The sample as a whole holds a higher share of hits than the screen did.
Dicer processing: human Dicer pre-microRNA cleavage inhibition | Q9UPY3 | cat-ELCCA pre-miR-21 Dicer processing, chemiluminescence; stronger effect = higher value | z-score at 25 µM | 47,000 tested, 6% active | AID 1347074; in the data active = z-score above about 3, passing the limit was not always enough;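 also: plate controls were vehicle for no effect and no enzyme for full effect; higher signal means more uncleaved substrate so more Dicer inhibition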
Numbers without * were called inactive.

SMILES | Dicer processing
CCCCOc1ccc(C2c3c(oc4ccccc4c3=O)C(=O)N2c2ccccn2)cc1OCC (centres undefined) | 4.61*
CN(C)CCCNCC(O)Cn1c2ccc(Cl)cc2c2cc(Cl)ccc21 (centres undefined) | -0.26
N#Cc1cccnc1SCCOC(=O)c1cccc(Cl)c1 | -1.32
CC(=O)Oc1ccc(-c2nc3ccc(C(=O)O)cc3s2)cc1 | 0.17
C/C(=C\c1ccc(C(C)C)cc1)C1NCC(c2ccc([N+](=O)[O-])cc2)O1 (centres undefined) | 0.91
C=CCOc1ccc(C2c3c(oc4ccccc4c3=O)C(=O)N2c2ccc(C)cn2)cc1OCC (centres undefined) | 2.29
CCOc1ccc(/C(O)=C2/C(=O)C(=O)N(CCCN(C)C)C23C(=O)N(C)c2ccccc23)cc1 (centres undefined) | 5.02*
Cc1ccc2nc(S/C=C/C(=O)c3cccc(Br)c3)[nH]c2c1 | 3.53*
O=C(CSc1ncccn1)c1ccc(O)c(O)c1 | 4.19*
O=C1N=C(c2ccccc2)C(c2ccccc2)N1 (centres undefined) | 2.92
COc1ccc(C2(CNS(=O)(=O)c3ccccc3)CCCC2)cc1OC | 5.94*
CCN=c1cc(N)n(CC)c2sc(C(=O)OCC)c(N)c12 | -1.27
O=C(Nc1ccc(OCc2ccccc2)cc1)N1CCCc2ccccc21 | 2.06
CCCS(=O)(=O)c1cscc1NC=C(C(=O)OCC)C(=O)OCC | 0.82
Cn1c(-c2cccc(Br)c2)cnc1NCc1ccccc1F | 2.47
O=c1ccn2c(n1)OC1[C@@H](O)[C@@H](CO)O[C@H]12 (some centres undefined) | 1.64
Cc1ccc(/C=C/c2noc(-c3ccccc3O)n2)o1 | -0.84
O=C(Nc1ccccc1)Nc1cccc(NC(=O)Nc2ccccc2)c1F | -0.34
Cc1[nH]c2ccccc2c1C(=O)CN1CCOCC1 | 2.01
CN1CCN(CCCNC(=O)c2sc3ccccc3c2Cl)CC1 | -0.58
CCOC(=O)c1sc2sc(C(=O)OCC)c(-c3ccco3)c2c1N | -2.11
Nc1ccc(Sc2ccccc2)nc1Sc1ccccc1 | -4.65
O=C(O)COc1ccc(/C=C/c2nc(-c3ccccc3O)n(-c3ccccc3)n2)cc1 | 1.29
O=c1[nH]c(-c2cccc(Oc3ccccc3)c2)nc2ccccc12 | 0.35
CNC(=S)NNc1ncccc1-n1cccc1 | -3.54
SMILES | Dicer processing
O=C(Cn1cc(C(=O)c2ccco2)c2ccccc21)Nc1ccc(F)cc1 | 0.18
Cc1cc(NCCCCO)n2c(nc3ccccc32)c1C#N | 0.91
CC(C)(C)/C(O)=C/c1nc2cc([N+](=O)[O-])ccc2[nH]c1=O | 0.03
CCCSc1sc(C(=O)OCC)c2c1C(=O)CCC2 | -0.61
CC(C)(C)OC(=O)/C(C#N)=C/c1ccc(Cl)cc1 | 1.04
CCOC(=O)c1ncoc1-c1ccc(C(F)(F)F)cc1 | 0.53
O=C1CC(c2cccc(Cl)c2)Cc2nc(N3CCN(Cc4ccc5c(c4)OCO5)CC3)ncc21 (centres undefined) | 0.07
COc1ccc(Cl)cc1NC(C)=O | 0.03
CC(C)C(=O)N1c2ccccc2NC2=C(C(=O)CC(C)(C)C2)C1c1cccc(Cl)c1 (centres undefined) | 1.52
O=C(NC1CCSC1=O)c1ccc(C(=O)NC2CCSC2=O)cc1 (centres undefined) | -0.08
COC(=O)c1ccc(OCC(O)Cn2c(C)[n+](C)c3ccccc32)cc1 (centres undefined) | 0.87
O=C(Nc1ccc(Cl)cc1)N1CCOCC1 | 0.1
CCn1cnc(C(=O)NC)c1C(=O)NC | 0.68
c1ccc2nc(N3CCOCC3)c(N3CCOCC3)nc2c1 | -0.17
COc1ccc(-c2nn3c(Cc4ccccc4)nnc3s2)cc1 | -0.45
O=C(Nc1ncc(Cc2ccccc2)s1)c1cc2ccccc2c(=O)o1 | 0.12
O=C1CCCC(O)=C1N=Nc1cc(C(F)(F)F)ccc1OCC(F)(F)F | -1.66
CC1=CC(=O)C(CCCCCC2=CC(=O)C(C)=CC2=O)=CC1=O | 1.2
CN1CNc2c(c(=O)n(C)c(=O)n2C)C1 | -2.45
Cc1cc(-c2n[nH]c(=S)n2C)nn1-c1ccc([N+](=O)[O-])cc1 | -2.22
Brc1ccc2c(c1)C1CC(c3ccco3)=NN1C(c1ccccc1)O2 (centres undefined) | 5.71*
NNC(=O)CNC(=O)c1c(F)cccc1F | -2
O=C(O)CSCC(=O)Nc1cccnc1 | 5.56*
CC(C)c1nc2sc3c(ncn4ncnc34)c2c2c1CCCC2 | -0.49
Cc1ccc(N2C(=O)C(c3ccccc3)C(N3CCOCC3)C2=O)cc1 (centres undefined) | 3.11*
SMILES | Dicer processing
CCCN1C(=O)C2(/C(=C(/O)c3ccccc3)C(=O)C(=O)N2CCCN(C)C)c2ccccc21 (centres undefined) | 4.43*
CC(C)NC(=S)N/N=C/c1ccco1 | 1.2
O=C(OCCN1CCCCC1)c1cccs1 | 3.7*
CC1(C)CC(=O)C2=C(C1)Nc1nonc1NC2c1ccc(O)cc1 (centres undefined) | 0.67
COc1ccc(CNCc2ccc(SC)cc2)cc1 | 3.85*
CC(=O)c1ccc2c(c1)N(CCCN1CCC(CCO)CC1)c1ccccc1S2 | 79.6
CCOC(=O)C(=O)Nc1nc2ccc(S(C)(=O)=O)cc2s1 | 5.83*
Cc1ccc(C(=O)/C=C/Sc2nccc(C)n2)cc1 | 2.92
CCOC(=O)[C@@H]1Nc2ccc(C(=O)O)cc2[C@@H]2C=CC[C@H]12 | 0.01
CCCCOc1ccc(N2C(=O)C3CC(C)=C(C)CC3C2=O)cc1 (centres undefined) | 0.63
CCOc1ccc(-c2nn3c(Cc4ccccc4)nnc3s2)cc1 | -0.68
OCC#CCSc1nnc(-c2ccc(Cl)cc2)o1 | -0.53
CCNc1c2c(nc3ccccc13)CC(C)(C)CC2=O | 3.05*
Cc1c(S(=O)(=O)Oc2ccccc2Cl)sc2ccc(Cl)cc12 | -0.86
CCOC(=O)c1cnc2c(c(C)nn2C)c1N1CCC(n2cccc2)CC1 | -0.53
Cc1cc(N2CCN(CCO)CC2)n2c(nc3ccccc32)c1C#N | 5.27*
CC(C)(C)SCCNC(=S)NCCO | -1
CCC(C)OC(=O)C(C)Oc1ccc2c(=O)c(-c3ccccc3)coc2c1 (centres undefined) | -0.16
FC(F)(F)c1cc(N2CCCCCCC2)c2c(Cl)cc(Cl)cc2n1 | -1.13
